About 83,000 compounds went through this panel and 20% of them were active in at least one assay; those are over-represented in the sample as a whole.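 The test compound was applied at a single concentration to cells in 96-well plates for 48 hours, and percent growth was recorded.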 Unmarked numbers belong to inactive results. Active and inactive are the calls of the source. How the source made its calls: active means growth percent below 10; inactive means the rest.

Seven compounds from PubChem BioAssay (NCI) can be followed below.

Test systems include NCI-H23 lung; NCI-H226 lung; NCI-H322M lung; HOP-62 NSCLC; NCI-H460 lung; HOP-92 NSCLC; NCI-H522 lung; A549/ATCC NSCLC; 786-0 renal; COLO 205 colon; DU-145 prostate; K-562 leukemia; MALME-3M melanoma; MDA-MB-231 breast; RXF 393 renal; SF-268 CNS; SF-295 CNS; SF-539 CNS; UACC-257 melanoma; M14 melanoma.
What all share (test): NCI-60 one-dose screen, 48 h (100 = growth as untreated, 0 = no growth, -100 = all killed)
Conditions in all cases: 10 µM unless noted

For the compound `O=C(NCCNc1nccc(-c2c(-c3cccc(O)c3)nc3sccn23)n1)c1ccc(N2CCOCC2)c(C(F)(F)F)c1`, the growth with NCI-H23 lung was 85.4%; in the experiment with NCI-H226 lung it was 69.5%; in the experiment with NCI-H322M lung it was 102%; in the experiment on HOP-62 NSCLC, 96.7%; in the experiment on NCI-H460 lung, 66.9%; in the experiment on HOP-92 NSCLC, 38.9%. Further, the growth in the experiment with NCI-H522 lung was 74.4%; with A549/ATCC NSCLC, 64.1%; in the experiment on 786-0 renal, 60.1%; in the experiment with COLO 205 colon it was 43.4%; with DU-145 prostate, 94.9%; in the experiment with K-562 leukemia, 63%. For the same compound, the growth was -4.27% (active) with MALME-3M melanoma; 64.9% in the experiment on MDA-MB-231 breast; 57.6% in the experiment on RXF 393 renal; 79.1% in the experiment on SF-268 CNS; 67.5% in the experiment with SF-295 CNS; 77.8% with SF-539 CNS. In addition, the values for the growth in the experiment with UACC-257 melanoma and in the experiment on M14 melanoma were 15.8% and 19.1%, respectively.

On to `OCc1cn(-c2ccc(Cl)cc2)nc1-c1ccc(O)cc1`, for which the growth is 96.7% in the experiment with NCI-H23 lung; 96.9% in the experiment with NCI-H226 lung; 85.8% with NCI-H322M lung; 81.9% in the experiment with HOP-62 NSCLC; 106% in the experiment with NCI-H460 lung; 136% in the experiment on HOP-92 NSCLC. Further, the growth with NCI-H522 lung was 71.2%; with A549/ATCC NSCLC, 90.1%; in the experiment with 786-0 renal, 93.4%; in the experiment with COLO 205 colon, 115%; in the experiment with DU-145 prostate it was 97%; with K-562 leukemia, 88%. Besides, the growth in the experiment on MALME-3M melanoma is 100%; in the experiment on MDA-MB-231 breast, 97.9%; in the experiment on RXF 393 renal, 107%; in the experiment with SF-268 CNS it was 78.6%; in the experiment on SF-295 CNS, 100%; in the experiment on SF-539 CNS, 93.2%. The growth was 108% in the experiment on UACC-257 melanoma and 95% in the experiment on M14 melanoma.

Take `COc1ccc(-c2ccc(NC(=O)Nc3ccc(Cl)c(C(F)(F)F)c3)c(C)n2)cc1`: the growth with NCI-H23 lung was 30.9%; in the experiment on NCI-H226 lung, 65.2%; in the experiment with NCI-H322M lung, 71.4%; in the experiment with HOP-62 NSCLC it was 62.1%; in the experiment on NCI-H460 lung it was 30.9%; with HOP-92 NSCLC, 27%. Further, the growth with NCI-H522 lung is 24.8%; in the experiment with A549/ATCC NSCLC, 38.7%; with 786-0 renal, 56.1%; in the experiment with COLO 205 colon, 80.1%; in the experiment with DU-145 prostate, 54.5%; in the experiment with K-562 leukemia, 16.7%. In addition, the growth is 82.6% with MALME-3M melanoma; 85% with MDA-MB-231 breast; 81.4% in the experiment with RXF 393 renal; 73.7% with SF-268 CNS; 47% with SF-295 CNS; 81.3% with SF-539 CNS. The growth in the experiment with UACC-257 melanoma is 57.1%; in the experiment on M14 melanoma, 31.9%.

Regarding `O=C1OC(=O)C2C3CC(c4ccccc43)C12` (stereo not given), the growth with NCI-H23 lung was 101%; in the experiment on NCI-H226 lung, 110%; in the experiment with NCI-H322M lung it was 107%; with HOP-62 NSCLC, 97.8%; in the experiment with NCI-H460 lung it was 113%; with HOP-92 NSCLC it was 72.4%. Also, the growth was 105% in the experiment on NCI-H522 lung; 91.7% in the experiment on A549/ATCC NSCLC; 102% in the experiment with 786-0 renal; 97.8% with COLO 205 colon; 145% in the experiment with DU-145 prostate; 111% in the experiment on K-562 leukemia. The growth with MALME-3M melanoma was 101%; with MDA-MB-231 breast it was 117%; in the experiment with RXF 393 renal it was 116%; in the experiment with SF-268 CNS, 123%; in the experiment with SF-295 CNS it was 101%; in the experiment on SF-539 CNS, 103%. Further, the figures for the growth with UACC-257 melanoma and with M14 melanoma were 91.8% and 112%, respectively.

As for `CCOc1ccc(NC(=O)Nc2cc(C(C)C)ccc2C)cc1`, the growth was 79.2% with NCI-H23 lung; 92.8% in the experiment on NCI-H226 lung; 90.8% with NCI-H322M lung; 95% in the experiment with HOP-62 NSCLC; 106% with NCI-H460 lung; 55.1% in the experiment with HOP-92 NSCLC. The growth in the experiment with NCI-H522 lung is 46.4%; with A549/ATCC NSCLC it was 36.6%; with 786-0 renal, 13%; with COLO 205 colon, 98.7%; in the experiment on DU-145 prostate, 93.2%; in the experiment on K-562 leukemia, 85%. Further, the growth was 105% in the experiment with MALME-3M melanoma; 16.7% with MDA-MB-231 breast; -31.8% (active) in the experiment with RXF 393 renal; 69.2% with SF-268 CNS; 104% in the experiment on SF-295 CNS; 90% in the experiment with SF-539 CNS. Further, the growth is 66.4% with UACC-257 melanoma and 93.4% in the experiment with M14 melanoma.

On to `Nn1c(CN2CCN(c3cc4c(cc3F)c(=O)c(C(=O)O)cn4C3CC3)CC2)n[nH]c1=S`, for which the growth in the experiment with NCI-H23 lung was 95.2%; in the experiment on NCI-H226 lung it was 107%; in the experiment with NCI-H322M lung, 93.3%; in the experiment with HOP-62 NSCLC, 96.4%; with NCI-H460 lung, 109%; in the experiment on HOP-92 NSCLC, 116%. The growth is 85.8% in the experiment on NCI-H522 lung; 101% in the experiment on A549/ATCC NSCLC; 97.3% in the experiment on 786-0 renal; 121% in the experiment on COLO 205 colon; 107% with DU-145 prostate; 101% with K-562 leukemia. Moreover, the growth with MALME-3M melanoma was 94.6%; in the experiment on MDA-MB-231 breast it was 107%; with RXF 393 renal it was 109%; in the experiment with SF-268 CNS, 95.9%; in the experiment with SF-295 CNS it was 102%; with SF-539 CNS it was 99.3%. Further, the growth in the experiment with UACC-257 melanoma was 111%; in the experiment on M14 melanoma, 105%.

As for `CCN(CC)CC(=O)Nc1c(C)cccc1C`, the growth in the experiment on NCI-H23 lung was 106%; in the experiment with NCI-H226 lung, 92.9%; in the experiment with NCI-H322M lung it was 90.2%; with HOP-62 NSCLC, 106%; in the experiment with NCI-H460 lung, 112%; in the experiment on HOP-92 NSCLC, 104%. In addition, the growth in the experiment on NCI-H522 lung was 101%; in the experiment on A549/ATCC NSCLC, 104%; with 786-0 renal it was 95.4%; in the experiment on COLO 205 colon it was 115%; with DU-145 prostate, 121%; in the experiment with K-562 leukemia, 99.8%. In addition, the growth was 93.3% with MALME-3M melanoma; 108% with MDA-MB-231 breast; 102% in the experiment on RXF 393 renal; 108% with SF-268 CNS; 89.8% with SF-295 CNS; 104% with SF-539 CNS. Besides, the growth in the experiment with UACC-257 melanoma is 108%; in the experiment on M14 melanoma, 100%.
